Measurements: PubChem BioAssay
The source made the active and inactive calls. Unless noted, no rule for the calls is given here.

Columns and labels:
[1] = system: Wnt5a (protein binding on small-molecule microarray); assay: Wnt5a binders on small-molecule microarray, primary screen, biophysical, 635/667 nm fluorescence (AID 1142); settings: 635 nm fluorescence, higher = more signal;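 also: fluorescence read at 667 nm with signal to noise per printed feature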
[2] = cell viability in Huh7 cells, primary screen, cytotoxicity control for HCV replication inhibitor project, CellTiter-Glo luminescence, basal, 48 h (AID 1143); settings: Huh7 HCV replicon, higher = more signal, called active from +8 up or from −8 down;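 also: Huh7 hepatoma cells carrying a hepatitis C replication reporter with no stimulus; test concentration not given here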
[3] = P. aeruginosa biofilm formation inhibitors, primary screen, PAO1 strain, BacTiter-Glo luminescence, LB-PBS (AID 1144); settings: 12 h, higher = more signal
[4] = CREB reporter modulators without forskolin, primary screen, cell-based, PC12, CRE-LacZ reporter, unstimulated (AID 1145); settings: no forskolin, luminescence, 4.5 h, higher = more signal, called active from +8 up or from −8 down
[5] = CREB reporter modulators under forskolin, primary screen, cell-based, PC12, CRE-LacZ reporter, forskolin-stimulated (AID 1146); settings: luminescence, 4.5 h, higher = more signal, called active from +8 up or from −8 down;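 also: PC12 cells with 6xCRE LacZ reporter stimulated by forskolin 10 µM; beta-galactosidase reporter signal reflecting CREB driven transcription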
[6] = target: Streptavidin (Streptomyces avidinii) (UniProt P22629); assay: streptavidin binders on small-molecule microarray, primary screen, artefact control for SMM compound annotation, biophysical, 635/667 nm fluorescence (AID 1147); settings: streptavidin binding, higher = more signal;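 also: signal reflects streptavidin binding to arrayed compounds as a control protein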
Chain of Streptavidin (Streptomyces avidinii) (P22629 whole entry, looked up): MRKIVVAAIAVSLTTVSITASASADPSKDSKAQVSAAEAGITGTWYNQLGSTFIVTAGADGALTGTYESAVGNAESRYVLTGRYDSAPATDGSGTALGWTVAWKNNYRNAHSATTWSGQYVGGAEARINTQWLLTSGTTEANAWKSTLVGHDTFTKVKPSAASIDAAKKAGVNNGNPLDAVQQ

[7] = small-molecule binders of probe aInhba, primary screen, biochemical, small-molecule microarray, 635/667 nm fluorescence (AID 1148); settings: higher = more signal;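 also: score merges 667nm spot fluorescence with signal-to-noise for antibody binding to printed compounds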
[8] = target: Torsin-1A (Homo sapiens) (UniProt O14656); assay: torsin A binders from cell lysate, primary screen, small-molecule microarray, wild-type, 635/667 nm (AID 1149); settings: COS7 hTOR1A-WT lysate, 635 nm fluorescence, higher = more signal
Chain of Torsin-1A (Homo sapiens) (O14656 whole entry, looked up): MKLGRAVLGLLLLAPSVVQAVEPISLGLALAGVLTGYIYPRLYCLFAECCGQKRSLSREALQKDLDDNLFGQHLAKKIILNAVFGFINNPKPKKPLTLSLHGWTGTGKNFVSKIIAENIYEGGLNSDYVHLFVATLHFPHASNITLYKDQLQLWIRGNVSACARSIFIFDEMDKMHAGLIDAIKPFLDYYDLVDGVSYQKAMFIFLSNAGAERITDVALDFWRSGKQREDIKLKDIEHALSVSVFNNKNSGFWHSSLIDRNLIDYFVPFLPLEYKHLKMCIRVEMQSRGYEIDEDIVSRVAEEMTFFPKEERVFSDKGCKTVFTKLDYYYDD

[9] = target: Torsin-1A (Homo sapiens) (UniProt O14656); assay: small-molecule binders of mutant TOR1A in lysate, primary screen, cell lysate, small-molecule microarray, COS7 lysate, 635/667 nm fluorescence (AID 1150); settings: COS7 hTOR1A mutant lysate, 635 nm fluorescence, higher = more signal;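 also: score pools 667 nm emission and signal to noise measuring lysate protein binding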
[10] = system: Sonic hedgehog protein (Shh); assay: small-molecule binders of Shh protein, primary screen, biochemical, small-molecule microarray, 635/667 nm fluorescence (AID 1151); settings: small-molecule microarray binding, 635 nm fluorescence; higher = more signal;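 also: Shh protein binding to compounds spotted on small-molecule microarray slides; score combines spot fluorescence intensity with signal-to-noise across triplicate slides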
[11] = E. coli DRC41 culture turbidity changes, primary screen, E. coli filamentation inducer project, strain DRC41, OD650, 48 h (AID 1152);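 also: E. coli MC1000 strain DRC41 lacking acrAB efflux pump and sulA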; settings: E. coli DRC41 (acrAB sulA), higher = more signal, called active from +8 up or from −8 down
[12] = small-molecule binders of probe aLefty1, primary screen, biochemical, small-molecule microarray, 635/667 nm fluorescence (AID 1153); settings: higher = more signal;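 also: score merges spot fluorescence with signal-to-noise ratio from the scanned slide images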
[13] = PSAC antagonists in infected red cells, primary screen, cell-based, P. falciparum Indochina, OD700, 1 h (AID 1154); settings: P. falciparum Indochina infected RBC osmotic lysis, higher = more signal, called active from +8 up or from −8 down
[14] = PSAC antagonists in infected red cells, primary screen, cell-based, P. falciparum Indochina, OD700, 2 h (AID 1155);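 also: lysis reports solute entry through the parasite surface anion channel PSAC; channel blockers reduce lysis of infected cells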; settings: P. falciparum Indochina infected erythrocytes, osmotic lysis OD700; higher = more signal, called active from +8 up or from −8 down
[15] = osmotic lysis modulators in infected erythrocytes, primary screen, PSAC antagonist project, cell-based, P. falciparum Indochina, OD700, 3 h (AID 1156); settings: higher = more signal, called active from +8 up or from −8 down
[16] = PSAC antagonists in infected red cells, primary screen, cell-based, P. falciparum Indochina, OD700, 18 h (AID 1157); settings: P. falciparum Indochina infected erythrocytes, osmotic lysis OD700, 18 h; higher = more signal, called active from +8 up or from −8 down
[17] = modulators of S6 phosphorylation in cells, primary screen, cell-based, A549, cytoblot, luminescence, serum-stimulated (AID 1158); settings: A549 phospho-S6 cytoblot, 5 h, higher = more signal;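 also: serum-stimulated A549 lung adenocarcinoma cells; signal is phosphorylated S6 detected by cytoblot immunostaining with HRP secondary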
[18] = target: NADPH oxidase 2 (Homo sapiens) (UniProt P04839); assay: NOX2-dependent H2O2 signal modulators, primary screen, NOX inhibitor project, cell-based, HEK293-NOX2, PMA-stimulated, Amplex Red fluorescence (AID 1159); settings: 45 min, higher = more signal, called active from +8 up or from −8 down; also: test concentration not given here
Chain of NADPH oxidase 2 (Homo sapiens) (P04839 whole entry, looked up): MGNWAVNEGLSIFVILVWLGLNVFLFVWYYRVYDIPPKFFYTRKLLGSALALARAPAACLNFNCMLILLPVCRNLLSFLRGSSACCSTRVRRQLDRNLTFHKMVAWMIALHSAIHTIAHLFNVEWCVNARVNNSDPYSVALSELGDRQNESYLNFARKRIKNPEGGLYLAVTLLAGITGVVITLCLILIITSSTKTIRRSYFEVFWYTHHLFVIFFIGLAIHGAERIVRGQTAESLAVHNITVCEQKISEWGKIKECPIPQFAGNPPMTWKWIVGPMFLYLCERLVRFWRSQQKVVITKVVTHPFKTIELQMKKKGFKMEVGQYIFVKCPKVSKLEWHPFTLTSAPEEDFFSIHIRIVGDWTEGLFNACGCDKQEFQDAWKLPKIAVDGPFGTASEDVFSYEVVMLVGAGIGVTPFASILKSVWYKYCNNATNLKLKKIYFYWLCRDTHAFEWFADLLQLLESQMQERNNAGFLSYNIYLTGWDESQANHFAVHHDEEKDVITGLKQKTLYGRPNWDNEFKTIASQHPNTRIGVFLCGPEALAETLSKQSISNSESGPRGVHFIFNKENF

[19] = target: NADPH oxidase 4 (Homo sapiens) (UniProt Q9NPH5); assay: NOX4-dependent H2O2 signal modulators, primary screen, NOX inhibitor project, cell-based, HEK293-NOX4, tetracycline-induced, Amplex Red fluorescence (AID 1160); settings: 45 min, higher = more signal, called active from +8 up or from −8 down
Chain of NADPH oxidase 4 (Homo sapiens) (Q9NPH5 whole entry, looked up): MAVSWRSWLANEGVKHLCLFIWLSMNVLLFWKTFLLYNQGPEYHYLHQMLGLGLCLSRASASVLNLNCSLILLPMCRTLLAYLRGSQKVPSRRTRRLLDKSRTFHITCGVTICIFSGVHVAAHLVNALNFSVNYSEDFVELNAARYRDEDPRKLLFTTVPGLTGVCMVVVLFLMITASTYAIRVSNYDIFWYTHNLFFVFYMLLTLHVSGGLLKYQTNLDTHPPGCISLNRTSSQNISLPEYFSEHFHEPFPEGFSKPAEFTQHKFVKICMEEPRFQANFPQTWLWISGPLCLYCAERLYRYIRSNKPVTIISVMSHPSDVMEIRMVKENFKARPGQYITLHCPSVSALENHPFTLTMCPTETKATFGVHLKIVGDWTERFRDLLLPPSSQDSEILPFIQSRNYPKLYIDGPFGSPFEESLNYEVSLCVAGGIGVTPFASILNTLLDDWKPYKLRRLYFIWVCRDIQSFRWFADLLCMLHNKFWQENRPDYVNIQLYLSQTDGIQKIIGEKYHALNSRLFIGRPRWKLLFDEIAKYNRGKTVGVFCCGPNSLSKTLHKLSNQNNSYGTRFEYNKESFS

[20] = target: NADPH oxidase 5 (Homo sapiens) (UniProt Q96PH1); assay: NOX5-dependent H2O2 signal modulators, primary screen, NOX inhibitor project, cell-based, HEK293-NOX5, Amplex Red fluorescence (AID 1161); settings: HEK293-NOX5, ionomycin, 45 min, higher = more signal
Chain of NADPH oxidase 5 (Homo sapiens) (Q96PH1 whole entry, looked up): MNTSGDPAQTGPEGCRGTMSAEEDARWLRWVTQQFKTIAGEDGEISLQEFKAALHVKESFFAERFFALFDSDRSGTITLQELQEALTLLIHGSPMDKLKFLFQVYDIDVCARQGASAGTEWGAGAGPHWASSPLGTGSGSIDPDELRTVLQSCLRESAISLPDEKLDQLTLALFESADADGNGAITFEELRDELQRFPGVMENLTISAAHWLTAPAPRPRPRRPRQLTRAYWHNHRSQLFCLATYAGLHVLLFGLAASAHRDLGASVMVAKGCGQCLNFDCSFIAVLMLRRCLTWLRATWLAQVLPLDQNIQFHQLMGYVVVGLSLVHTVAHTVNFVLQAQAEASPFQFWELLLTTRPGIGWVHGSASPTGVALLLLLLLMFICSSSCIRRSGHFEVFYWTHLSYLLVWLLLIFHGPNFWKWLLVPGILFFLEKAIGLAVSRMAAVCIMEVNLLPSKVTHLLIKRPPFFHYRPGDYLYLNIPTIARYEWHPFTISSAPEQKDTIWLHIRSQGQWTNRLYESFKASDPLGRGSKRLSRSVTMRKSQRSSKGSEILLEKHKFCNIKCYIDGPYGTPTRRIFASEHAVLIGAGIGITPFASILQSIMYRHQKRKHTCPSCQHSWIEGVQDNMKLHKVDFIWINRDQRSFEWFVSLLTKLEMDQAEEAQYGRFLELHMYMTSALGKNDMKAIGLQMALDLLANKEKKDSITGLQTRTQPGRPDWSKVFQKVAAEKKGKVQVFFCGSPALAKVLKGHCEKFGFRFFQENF

| Structure (SMILES) | composite z-score [1] | z-score [2] | z-score [3] | z-score [4] | z-score [5] | composite z-score [6] | composite z-score [7] | composite z-score [8] | composite z-score [9] | composite z-score [10] | z-score [11] | composite z-score [12] | z-score [13] | z-score [14] | z-score [15] | z-score [16] | z-score [17] | z-score [18] | z-score [19] | z-score [20] |
| --- | --- | --- | --- | --- | --- | --- | --- | --- | --- | --- | --- | --- | --- | --- | --- | --- | --- | --- | --- | --- |
| COC(=O)[C@@]1(Cc2ccc(OC)cc2)[C@H]2c3cc(C(=O)N(C)C)n(CCN4CNCC4=O)c3C[C@H]2CN1C(=O)c1ccccc1 | 0.0523 | -0.582 (inactive) | 0.726 (inactive) | -0.754 (inactive) | -0.403 (inactive) | 0.494 | -0.0736 | -0.322 | -0.502 | -2.07 | -1.1 (inactive) | 0.249 | 0.143 (inactive) | -0.954 (inactive) | -0.163 (inactive) | -2.05 (inactive) | 0.963 | 0.821 (inactive) | 2.29 (inactive) | 0.453 |
| C=C(COC)/C(=C/C[C@H](OC(=O)c1ccncc1)c1ccc(OCCO)cc1)c1cnc2ccccc2c1 | 0.638 | -0.593 (inactive) | 0.308 (inactive) | 6.73 (inactive) | -0.073 (inactive) | 1.73 | -0.0087 | 1.27 | 0.953 | 2.11 | -0.469 (inactive) | 0.062 | 20 (active) | 3.18 (inactive) | 1.47 (inactive) | 0.848 (inactive) | 0.123 | -0.294 (inactive) | -0.192 (inactive) | -0.608 |
